# Experimental data as given in publication PMC11006913.
# Where a chain is given by its changes, count along the chain named.
# Legend:
# Assay in all cases: PBM; 200 nM protein, PBS
# Conditions in all cases: dsDNA, one strand shown
# HOXC10 [1] = molecular target: HOXC10 (Homo sapiens, UniProt Q9NYD6 254-340)
# HOXA2 [2] = molecular target: HOXA2 (Homo sapiens, UniProt O43364 129-215, R185T)
# HOXA2 [3] = molecular target: HOXA2 (Homo sapiens, UniProt O43364 129-215, R185K)
# HOXC10 [4] = molecular target: HOXC10 (Homo sapiens, UniProt Q9NYD6 254-340, K271E)
# Sequence of HOXC10 (Homo sapiens, UniProt Q9NYD6 254-340, K271E) (Q9NYD6 254-340 K271E): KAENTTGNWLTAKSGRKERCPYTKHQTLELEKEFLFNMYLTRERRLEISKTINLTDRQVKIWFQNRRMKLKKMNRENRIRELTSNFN
# HOXA2 [5] = molecular target: HOXA2 (Homo sapiens, UniProt O43364 129-215, Y150S)
# Sequence of HOXA2 (Homo sapiens, UniProt O43364 129-215, Y150S) (O43364 129-215 Y150S): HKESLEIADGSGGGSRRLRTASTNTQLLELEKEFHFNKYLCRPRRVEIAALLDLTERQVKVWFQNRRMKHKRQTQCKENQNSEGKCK
# HOXA2 [6] = molecular target: HOXA2 (Homo sapiens, UniProt O43364 129-215)
# Sequence of HOXA2 (Homo sapiens, UniProt O43364 129-215) (O43364 129-215): as the sequence (O43364 129-215 Y150S) above, with S22Y counted along it
# PAX4 [7] = molecular target: T1, PAX4 (Homo sapiens, UniProt O43316 9-242, R200K)
# T1 sequence: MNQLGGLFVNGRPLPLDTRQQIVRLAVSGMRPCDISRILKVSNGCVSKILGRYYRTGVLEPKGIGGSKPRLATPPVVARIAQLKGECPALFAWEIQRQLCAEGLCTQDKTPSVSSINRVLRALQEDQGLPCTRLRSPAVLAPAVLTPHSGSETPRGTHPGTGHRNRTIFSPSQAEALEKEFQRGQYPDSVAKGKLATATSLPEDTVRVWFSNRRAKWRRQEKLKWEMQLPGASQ
# PAX4 [8] = molecular target: T2, PAX4 (Homo sapiens, UniProt O43316 9-242)
# T2 sequence: T1 sequence with K192R
# PAX4 [9] = molecular target: T3, PAX4 (Homo sapiens, UniProt O43316 9-242, R200Q)
# T3 sequence: T1 sequence with K192Q
# PAX4 [10] = molecular target: T4, PAX4 (Homo sapiens, UniProt O43316 9-242, F177V)
# T4 sequence: T1 sequence with F169V, K192R
# PAX4 [11] = molecular target: T5, PAX4 (Homo sapiens, UniProt O43316 9-242, F177Y)
# T5 sequence: T1 sequence with F169Y, K192R
# PROP1 [12] = molecular target: PROP1 (Homo sapiens, UniProt O75360 56-141)
# Sequence of PROP1 (Homo sapiens, UniProt O75360 56-141) (O75360 56-141): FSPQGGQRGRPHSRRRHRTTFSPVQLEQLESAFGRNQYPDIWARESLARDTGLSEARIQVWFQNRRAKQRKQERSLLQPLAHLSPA
# PROP1 [13] = molecular target: PROP1 (Homo sapiens, UniProt O75360 56-141, R99H)
# Sequence of PROP1 (Homo sapiens, UniProt O75360 56-141, R99H) (O75360 56-141 R99H): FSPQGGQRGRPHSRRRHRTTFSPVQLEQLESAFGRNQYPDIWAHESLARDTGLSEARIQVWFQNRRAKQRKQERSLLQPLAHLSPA
# PROP1 [14] = molecular target: PROP1 (Homo sapiens, UniProt O75360 56-141, F88S)
# Sequence of PROP1 (Homo sapiens, UniProt O75360 56-141, F88S) (O75360 56-141 F88S): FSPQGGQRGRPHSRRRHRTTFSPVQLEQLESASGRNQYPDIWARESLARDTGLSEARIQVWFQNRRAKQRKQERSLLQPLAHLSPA
# PAX4 [15] = molecular target: T6, PAX4 (Homo sapiens, UniProt O43316 9-242, R227W)
# T6 sequence: T1 sequence with K192R, R219W
# PRRX1 = PRRX1 (Homo sapiens, UniProt P54821 80-166, F113S)
# Sequence of PRRX1 (P54821 80-166 F113S): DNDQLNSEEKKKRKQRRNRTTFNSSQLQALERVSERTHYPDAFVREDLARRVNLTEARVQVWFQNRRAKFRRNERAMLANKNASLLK
# HOXC9 = HOXC9 (Homo sapiens, UniProt P31274 178-260, R222W)
# Sequence of HOXC9 (P31274 178-260 R222W): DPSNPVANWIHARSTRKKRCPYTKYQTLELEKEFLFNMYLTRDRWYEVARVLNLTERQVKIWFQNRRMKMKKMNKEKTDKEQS
# ALX1 [16] = molecular target: ALX1 (Homo sapiens, UniProt Q15699 118-204, L144V)
# Sequence of ALX1 (Homo sapiens, UniProt Q15699 118-204, L144V) (Q15699 118-204 L144V): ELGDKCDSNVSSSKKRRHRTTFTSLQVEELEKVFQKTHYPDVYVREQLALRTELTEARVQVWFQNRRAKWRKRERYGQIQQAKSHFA
# ALX1 [17] = molecular target: ALX1 (Homo sapiens, UniProt Q15699 118-204, L144R)
# Sequence of ALX1 (Homo sapiens, UniProt Q15699 118-204, L144R) (Q15699 118-204 L144R): as the sequence (Q15699 118-204 L144V) above, with V27R counted along it
# ALX1 [18] = molecular target: ALX1 (Homo sapiens, UniProt Q15699 118-204)
# Sequence of ALX1 (Homo sapiens, UniProt Q15699 118-204) (Q15699 118-204): as the sequence (Q15699 118-204 L144V) above, with V27L counted along it
# HOXD13 [19] = molecular target: HOXD13 (Homo sapiens, UniProt P35453 263-343, T313R)
# Sequence of HOXD13 (Homo sapiens, UniProt P35453 263-343, T313R) (P35453 263-343 T313R): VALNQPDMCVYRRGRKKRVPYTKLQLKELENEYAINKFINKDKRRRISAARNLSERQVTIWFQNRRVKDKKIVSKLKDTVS
# HOXD13 [20] = molecular target: HOXD13 (Homo sapiens, UniProt P35453 263-343)
# Sequence of HOXD13 (Homo sapiens, UniProt P35453 263-343) (P35453 263-343): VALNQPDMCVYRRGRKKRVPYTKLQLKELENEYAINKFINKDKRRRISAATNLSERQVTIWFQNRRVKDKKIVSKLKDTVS
# HOXD13 [21] = molecular target: HOXD13 (Homo sapiens, UniProt P35453 263-343, T313A)
# Sequence of HOXD13 (Homo sapiens, UniProt P35453 263-343, T313A) (P35453 263-343 T313A): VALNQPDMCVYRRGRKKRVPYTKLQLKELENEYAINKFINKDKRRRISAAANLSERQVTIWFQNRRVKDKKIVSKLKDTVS
# ALX3 [22] = molecular target: ALX3 (Homo sapiens, UniProt O95076 139-225, N203Q)
# Sequence of ALX3 (Homo sapiens, UniProt O95076 139-225, N203Q) (O95076 139-225 N203Q): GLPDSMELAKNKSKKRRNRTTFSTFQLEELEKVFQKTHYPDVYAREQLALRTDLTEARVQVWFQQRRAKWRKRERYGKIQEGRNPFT
# ALX3 [23] = molecular target: ALX3 (Homo sapiens, UniProt O95076 139-225)
# Sequence of ALX3 (Homo sapiens, UniProt O95076 139-225) (O95076 139-225): as the sequence (O95076 139-225 N203Q) above, with Q65N counted along it
# ALX3 [24] = molecular target: ALX3 (Homo sapiens, UniProt O95076 139-225, L168Q)
# Sequence of ALX3 (Homo sapiens, UniProt O95076 139-225, L168Q) (O95076 139-225 L168Q): as the sequence (O95076 139-225 N203Q) above, with L30Q, Q65N counted along it
# ALX3 [25] = molecular target: ALX3 (Homo sapiens, UniProt O95076 139-225, L168V)
# Sequence of ALX3 (Homo sapiens, UniProt O95076 139-225, L168V) (O95076 139-225 L168V): as the sequence (O95076 139-225 N203Q) above, with L30V, Q65N counted along it
# ALX3 [26] = molecular target: ALX3 (Homo sapiens, UniProt O95076 139-225, N203S)
# Sequence of ALX3 (Homo sapiens, UniProt O95076 139-225, N203S) (O95076 139-225 N203S): as the sequence (O95076 139-225 N203Q) above, with Q65S counted along it
# ALX4 [27] = molecular target: ALX4 (Homo sapiens, UniProt Q9H161 200-286)
# Sequence of ALX4 (Homo sapiens, UniProt Q9H161 200-286) (Q9H161 200-286): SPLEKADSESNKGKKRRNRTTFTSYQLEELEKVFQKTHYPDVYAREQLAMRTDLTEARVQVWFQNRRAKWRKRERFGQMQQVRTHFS
# ALX4 [28] = molecular target: ALX4 (Homo sapiens, UniProt Q9H161 200-286, Q225E)
# Sequence of ALX4 (Homo sapiens, UniProt Q9H161 200-286, Q225E) (Q9H161 200-286 Q225E): as the sequence (Q9H161 200-286) above, with Q26E counted along it
# NKX2-6 = molecular target: T7, NKX2-6 (Homo sapiens, UniProt A6NCS4 118-204, R150C)
# T7 sequence: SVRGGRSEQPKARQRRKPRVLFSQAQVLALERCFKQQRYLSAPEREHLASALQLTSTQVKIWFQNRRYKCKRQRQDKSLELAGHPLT
# Sequence of HOXC10 (Homo sapiens, UniProt Q9NYD6 254-340) (Q9NYD6 254-340): as the sequence (Q9NYD6 254-340 K271E) above, with E18K counted along it
# Sequence of HOXA2 (Homo sapiens, UniProt O43364 129-215, R185T) (O43364 129-215 R185T): as the sequence (O43364 129-215 Y150S) above, with S22Y, R57T counted along it
# Sequence of HOXA2 (Homo sapiens, UniProt O43364 129-215, R185K) (O43364 129-215 R185K): as the sequence (O43364 129-215 Y150S) above, with S22Y, R57K counted along it
sequence,measurement,setting,value
CGCCCCCC,binding signal,HOXC10 [1],"9.91 upbm affinity estimate (log intensity, higher = more binding, comparable within an allelic series)"
same,binding signal,HOXA2 [2],"6.85 upbm affinity estimate (log intensity, higher = more binding, comparable within an allelic series)"
same,binding signal,HOXA2 [3],"9.91 upbm affinity estimate (log intensity, higher = more binding, comparable within an allelic series)"
same,binding signal,HOXC10 [4],"9.87 upbm affinity estimate (log intensity, higher = more binding, comparable within an allelic series)"
same,binding signal,HOXA2 [5],"10.3 upbm affinity estimate (log intensity, higher = more binding, comparable within an allelic series)"
same,binding signal,HOXA2 [6],"6.92 upbm affinity estimate (log intensity, higher = more binding, comparable within an allelic series)"
CTCCCCCC,binding signal,HOXC10 [1],"9.99 upbm affinity estimate (log intensity, higher = more binding, comparable within an allelic series)"
same,binding signal,PAX4 [7],"9.31 upbm affinity estimate (log intensity, higher = more binding, comparable within an allelic series)"
same,binding signal,PAX4 [8],"9.32 upbm affinity estimate (log intensity, higher = more binding, comparable within an allelic series)"
same,binding signal,PAX4 [9],"9.28 upbm affinity estimate (log intensity, higher = more binding, comparable within an allelic series)"
same,binding signal,PAX4 [10],"9.04 upbm affinity estimate (log intensity, higher = more binding, comparable within an allelic series)"
same,binding signal,HOXC10 [4],"9.94 upbm affinity estimate (log intensity, higher = more binding, comparable within an allelic series)"
same,binding signal,PAX4 [11],"9.19 upbm affinity estimate (log intensity, higher = more binding, comparable within an allelic series)"
same,binding signal,PROP1 [12],"6.67 upbm affinity estimate (log intensity, higher = more binding, comparable within an allelic series)"
same,binding signal,PROP1 [13],"6.5 upbm affinity estimate (log intensity, higher = more binding, comparable within an allelic series)"
same,binding signal,PROP1 [14],"5.95 upbm affinity estimate (log intensity, higher = more binding, comparable within an allelic series)"
same,binding signal,PAX4 [15],"9.13 upbm affinity estimate (log intensity, higher = more binding, comparable within an allelic series)"
TTAATAAA,binding signal,HOXC10 [1],"12.2 upbm affinity estimate (log intensity, higher = more binding, comparable within an allelic series)"
same,binding signal,PRRX1,"11 upbm affinity estimate (log intensity, higher = more binding, comparable within an allelic series)"
same,binding signal,HOXC10 [4],"11.5 upbm affinity estimate (log intensity, higher = more binding, comparable within an allelic series)"
same,binding signal,HOXC9,"11.2 upbm affinity estimate (log intensity, higher = more binding, comparable within an allelic series)"
ACCCGAGC,binding signal,HOXC10 [1],"10.1 upbm affinity estimate (log intensity, higher = more binding, comparable within an allelic series)"
same,binding signal,PAX4 [7],"9.37 upbm affinity estimate (log intensity, higher = more binding, comparable within an allelic series)"
same,binding signal,PAX4 [8],"9.24 upbm affinity estimate (log intensity, higher = more binding, comparable within an allelic series)"
same,binding signal,ALX1 [16],"6.62 upbm affinity estimate (log intensity, higher = more binding, comparable within an allelic series)"
same,binding signal,PAX4 [9],"9.32 upbm affinity estimate (log intensity, higher = more binding, comparable within an allelic series)"
same,binding signal,ALX1 [17],"6.43 upbm affinity estimate (log intensity, higher = more binding, comparable within an allelic series)"
same,binding signal,PAX4 [10],"9.28 upbm affinity estimate (log intensity, higher = more binding, comparable within an allelic series)"
same,binding signal,HOXC10 [4],"10 upbm affinity estimate (log intensity, higher = more binding, comparable within an allelic series)"
same,binding signal,PAX4 [11],"9.29 upbm affinity estimate (log intensity, higher = more binding, comparable within an allelic series)"
same,binding signal,PAX4 [15],"9.37 upbm affinity estimate (log intensity, higher = more binding, comparable within an allelic series)"
same,binding signal,ALX1 [18],"6.4 upbm affinity estimate (log intensity, higher = more binding, comparable within an allelic series)"
AGGGCGGA,binding signal,HOXC10 [1],"9.89 upbm affinity estimate (log intensity, higher = more binding, comparable within an allelic series)"
same,binding signal,HOXD13 [19],"9.35 upbm affinity estimate (log intensity, higher = more binding, comparable within an allelic series)"
same,binding signal,HOXD13 [20],"9.36 upbm affinity estimate (log intensity, higher = more binding, comparable within an allelic series)"
same,binding signal,HOXC10 [4],"9.9 upbm affinity estimate (log intensity, higher = more binding, comparable within an allelic series)"
same,binding signal,HOXD13 [21],"9.37 upbm affinity estimate (log intensity, higher = more binding, comparable within an allelic series)"
AATACTAG,binding signal,HOXC10 [1],"10.7 upbm affinity estimate (log intensity, higher = more binding, comparable within an allelic series)"
CCTGGGAC,binding signal,HOXC10 [1],"9.91 upbm affinity estimate (log intensity, higher = more binding, comparable within an allelic series)"
same,binding signal,ALX3 [22],"7.73 upbm affinity estimate (log intensity, higher = more binding, comparable within an allelic series)"
same,binding signal,HOXC10 [4],"9.99 upbm affinity estimate (log intensity, higher = more binding, comparable within an allelic series)"
same,binding signal,ALX3 [23],"7.73 upbm affinity estimate (log intensity, higher = more binding, comparable within an allelic series)"
same,binding signal,ALX3 [24],"7.73 upbm affinity estimate (log intensity, higher = more binding, comparable within an allelic series)"
same,binding signal,ALX3 [25],"7.7 upbm affinity estimate (log intensity, higher = more binding, comparable within an allelic series)"
same,binding signal,ALX3 [26],"7.68 upbm affinity estimate (log intensity, higher = more binding, comparable within an allelic series)"
ATGCATAA,binding signal,HOXC10 [1],"11.2 upbm affinity estimate (log intensity, higher = more binding, comparable within an allelic series)"
same,binding signal,ALX4 [27],"10.3 upbm affinity estimate (log intensity, higher = more binding, comparable within an allelic series)"
same,binding signal,ALX4 [28],"9.57 upbm affinity estimate (log intensity, higher = more binding, comparable within an allelic series)"
same,binding signal,HOXC10 [4],"10.9 upbm affinity estimate (log intensity, higher = more binding, comparable within an allelic series)"
ACCGGGCT,binding signal,HOXC10 [1],"10.1 upbm affinity estimate (log intensity, higher = more binding, comparable within an allelic series)"
same,binding signal,NKX2-6,"9.65 upbm affinity estimate (log intensity, higher = more binding, comparable within an allelic series)"
same,binding signal,HOXC10 [4],"10.1 upbm affinity estimate (log intensity, higher = more binding, comparable within an allelic series)"
